Compound activity deposited in PubChem by National Center for Advancing Translational Sciences (NCATS).
D1 antagonist: Antagonist of Human D 1 Dopamine Receptor: qHTS; HEK293 TREx D1 cells, calcium flux, dopamine EC80; active compounds read low; activity change, negative = inhibition, % at 10 µM; 360,000 tested, 3.2% active; AID 504652, 2011; in the data active = activity change below about -30%; note: % is set by controls: 0 for no effect and ±100 for the full control effect
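Tetracycline-induced HEK293 Trex D1 cells, force-coupled to calcium, dye-loaded; compounds added and read 180 s, then EC80 dopamine added and calcium flux tracked kinetically another 180 s.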
D1 potentiator: Potentiators of Human D1 Dopamine Receptor: qHTS. D(1A) dopamine receptor (Homo sapiens), P21728. HEK293 TREx D1 cells, calcium flux, dopamine EC20 potentiation. potentiation, % at 10 µM. 360,000 tested, 0.036% active. AID 504651, 2011; in the data active = potentiation above about 30%; note: 0% is about no effect
TRHR enhancer: qHTS for Small Molecule Agonists and Allosteric Enhancers of Human TRH Receptor: Primary Screen for Enhancers | 360,000 tested, 0.66% active | enhancement, % at 2 µM | TRHR cells, fluo-8 calcium fluorescence, EC20 TRH enhancement | Thyrotropin-releasing hormone receptor (Homo sapiens), P34981 | AID 493056, 2011; in the data active = enhancement above about 30%; note: 0% is about no effect
Target sequence (P34981 whole entry, looked up): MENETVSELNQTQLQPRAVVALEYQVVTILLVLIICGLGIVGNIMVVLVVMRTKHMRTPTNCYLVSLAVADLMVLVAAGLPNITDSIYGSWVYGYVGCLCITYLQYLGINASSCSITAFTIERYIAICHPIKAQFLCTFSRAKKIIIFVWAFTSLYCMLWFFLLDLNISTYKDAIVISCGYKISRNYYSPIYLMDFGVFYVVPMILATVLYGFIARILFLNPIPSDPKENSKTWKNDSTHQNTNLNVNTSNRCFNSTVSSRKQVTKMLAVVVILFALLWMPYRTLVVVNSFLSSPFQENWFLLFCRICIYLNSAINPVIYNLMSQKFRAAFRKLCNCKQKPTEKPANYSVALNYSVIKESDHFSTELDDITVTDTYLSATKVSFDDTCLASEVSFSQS
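Enhancer read-out: after compound pinning and an initial kinetic agonist-mode read, an EC20 of TRH (10 nM final) was injected and fluo-8 calcium signal (Ex 480/Em 530) followed at 1 s/cycle for 100 cycles in TRHR-expressing cells.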
TRHR ag: qHTS for Small Molecule Agonists and Allosteric Enhancers of Human TRH Receptor: Primary Screen for Agonists; AID 493084, 2011; activation, % at 2 µM; 360,000 tested, 0.18% active; Thyrotropin-releasing hormone receptor (Homo sapiens), P34981; TRHR cells, calcium flux fluo-8, FDSS agonist mode; note: 0% is about no effect
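Steps: seed TRHR cells overnight; add fluo-8 no-wash Ca dye, RT 30 min–1.5 h; record 10 s baseline; pin-transfer compounds; monitor fluorescence 1 cycle/s for the agonist window. Calcium increases flag candidate agonists.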
D1 agonist: Allosteric Agonists of the Human D1 Dopamine Receptor: qHTS | HEK293 T-REx D1 cells, calcium flux, agonist mode | activation, % at 2 µM | 360,000 tested, 1% active; note: 0% is about no effect
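Agonism was scored from calcium flux recorded over 180 s (1 read/s) after pintool compound addition, following a 10-cycle baseline. Cells were inducible force-coupled HEK293 TREx D1, plated overnight at 30 C and loaded with no-wash calcium dye.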
An asterisk follows results filed as active. In the library only some 4.6% were active in any assay of this set; here they are far more common. Cut-off read from the data, not from the text of the source, unless noted: active = activation above about 30%; inactive = the rest.

Screening COc1ccc(OCCn2c(=N)n(CCO)c3ccccc32)cc1 returned D1 antagonist 12, D1 potentiator -4, TRHR enhancer 0, TRHR ag 1 and D1 agonist 4.
CCOC(=O)c1scc(-c2ccccc2)c1S(=O)(=O)Nc1cc(Cl)c(OC)cc1OC was read as D1 antagonist -7, D1 potentiator -7, TRHR enhancer -3, TRHR ag 0 and D1 agonist 3.
For Cc1c(CCO)c(=O)n(C)n1C(=O)c1ccc(F)cc1 the results were D1 antagonist 12, D1 potentiator -7, TRHR enhancer -1, TRHR ag 0 and D1 agonist 5.
For O=C(Nc1ccc(Br)cc1)c1cc([N+](=O)[O-])cc([N+](=O)[O-])c1 the results were D1 antagonist -37*, D1 potentiator -3, TRHR enhancer 7, TRHR ag 1 and D1 agonist 19.
`Cn1ccc2cc(S(=O)(=O)N3CCN(C(=O)Nc4ccc(F)cc4F)CC3)ccc21` gave D1 antagonist 8, D1 potentiator 2, TRHR enhancer 4, TRHR ag 0 and D1 agonist 0.
Screening Cc1cc(C)c(S(=O)(=O)N2CCCCC2)cc1N(C)S(=O)(=O)c1ccc(Cl)cc1 returned D1 antagonist -31*, D1 potentiator 4, TRHR enhancer -4, TRHR ag 0 and D1 agonist 3.
For COc1ccccc1N/C(N)=N/c1nc(C)cc(C)n1 the results were D1 antagonist -34*, D1 potentiator -13, TRHR enhancer 0, TRHR ag 0 and D1 agonist 3.
`CC(C)(C)C(=O)NC(=S)NNC(=O)c1sc2ccccc2c1Cl` gave D1 antagonist 46, D1 potentiator 56*, TRHR enhancer 4, TRHR ag -2 and D1 agonist 446*.
`Cc1ccc(CCNC(=O)CN(C)S(=O)(=O)c2ccc3c(c2)c(=O)n(C)c(=O)n3C)cc1` gave D1 antagonist -15, D1 potentiator -7, TRHR enhancer 40*, TRHR ag 0 and D1 agonist 1.
Screening CC(=O)N1CCCC1c1nc2ccccc2n1Cc1c(F)cccc1Cl (configuration not stated) returned D1 antagonist -1, D1 potentiator -1, TRHR enhancer 1, TRHR ag 0 and D1 agonist -1.
Screening C=CCc1cc(OC)ccc1OCCOCCN1CCc2ccccc2C1 returned D1 antagonist -43*, D1 potentiator -11, TRHR enhancer 0, TRHR ag 0 and D1 agonist 11.
Screening Cn1c(=O)n(C/C=C/c2ccccc2)c(=O)c2c1nc1n2CCN1c1ccccc1 returned D1 antagonist -12, D1 potentiator 8, TRHR enhancer -1, TRHR ag 0 and D1 agonist 4.
For Cc1cc2c(c(=O)n1CCN(C)C)C(c1ccncc1)C(C#N)=C(N)O2 (configuration not stated) the results were D1 antagonist -9, D1 potentiator -5, TRHR enhancer 1, TRHR ag 1 and D1 agonist -1.
Cc1cc(-c2nnc(SCC(=O)Nc3ccccc3C(F)(F)F)o2)c(C)n1-c1ccccc1 was read as D1 antagonist -1, D1 potentiator -4, TRHR enhancer 6, TRHR ag 8 and D1 agonist 52*.
For Cc1onc(-c2ccccc2)c1C(=O)Nc1ncc([N+](=O)[O-])s1 the results were D1 antagonist -32*, D1 potentiator -8, TRHR enhancer -4, TRHR ag 1 and D1 agonist 43*.
Screening Cc1ccc(NC(=O)C2CCN(S(=O)(=O)c3ccc4c(c3)NC(=O)C(C)S4)CC2)c(C)c1 (configuration not stated) returned D1 antagonist -40*, D1 potentiator 1, TRHR enhancer -5, TRHR ag 1 and D1 agonist 8.
For CS(=O)(=O)N(CC(=O)N1CCCC1)c1cc(Cl)c(Cl)cc1Cl the results were D1 antagonist -14, D1 potentiator -7, TRHR enhancer 9, TRHR ag -1 and D1 agonist 39*.
For Cc1cccc(NC(=O)CSc2nnc(-c3cc(C)n(-c4ccccc4)c3C)o2)c1C the results were D1 antagonist -22, D1 potentiator -8, TRHR enhancer -1, TRHR ag 0 and D1 agonist 0.
`CN(C)c1ccc(C(=O)NN2C(=O)c3ccccc3C2=O)cc1` gave D1 antagonist -32*, D1 potentiator -4, TRHR enhancer 0, TRHR ag 0 and D1 agonist 0.
CC(C)(C)c1ccc(OCCC(=O)OCC(=O)NC2CCCCC2)cc1 was read as D1 antagonist -44*, D1 potentiator -2, TRHR enhancer -3, TRHR ag 0 and D1 agonist 4.
COc1cccc(-c2nc(SCC(=O)Nc3ccc4c(c3)OCCO4)c(-c3ccc(C)cc3)[nH]2)c1 was read as D1 antagonist -7, D1 potentiator -3, TRHR enhancer 3, TRHR ag 0 and D1 agonist 0.
`Cc1cc2c(s1)c1cnn(Cc3c(F)c(F)cc(F)c3F)c(=O)c1n2C` gave D1 antagonist 7, D1 potentiator 8, TRHR enhancer 1, TRHR ag 0 and D1 agonist 3.
For O=C(CCCOc1ccc(Cl)cc1Cl)NNC(=O)c1ccc(NC(=O)c2ccccc2)cc1 the results were D1 antagonist 7, D1 potentiator 2, TRHR enhancer 1, TRHR ag -1 and D1 agonist 11.
Screening Cc1ccccc1-c1noc(-c2ccc(N3CCCC3)c([N+](=O)[O-])c2)n1 returned D1 antagonist 6, D1 potentiator 0, TRHR enhancer -4, TRHR ag 0 and D1 agonist 1.
`COc1ccc(Nc2ccnc3ccccc23)cc1` gave D1 antagonist -43*, D1 potentiator -8, TRHR enhancer 10, TRHR ag 0 and D1 agonist 14.
CN1C(=O)C2(Nc3ccccc3-c3nc4ccccc4n32)c2ccccc21 (configuration not stated) was read as D1 antagonist -10, D1 potentiator 4, TRHR enhancer 1, TRHR ag 0 and D1 agonist 2.
Cc1cc(C(=O)Cn2nnc3ccccc3c2=O)c(C)n1Cc1cccs1 was read as D1 antagonist 5, D1 potentiator -6, TRHR enhancer 32*, TRHR ag -1 and D1 agonist 5.
`Cc1cc(C(=O)N2CCN(c3ccc([N+](=O)[O-])cc3)CC2)n[nH]1` gave D1 antagonist -32*, D1 potentiator -11, TRHR enhancer 0, TRHR ag -1 and D1 agonist 16.
